# Where “and” joins values, the source holds several entries; their conditions need not be identical. Equal entries are not always repeated. Screen size: about 410,000 compounds; about 2,400 (0.59%) were called active. Rule as the data show it: active = max activation above about 30%; inactive = the rest. The full list was thinned out, with actives kept by preference.
# Target: D(3) dopamine receptor (Homo sapiens) (UniProt P35462)
# Assay: qHTS of D3 Dopamine Receptor Agonist: qHTS; also: 0% is about no effect
# Conditions: D3R DiscoveRx beta-arrestin cells, luminescence, 90 min; active compounds read high
# Procedure, shortened: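 Agonist mode: compounds and dopamine controls were applied to plated cells for 90 min at 37 degrees C after an overnight attachment at 1500 cells/well. Luminescent read-out followed 30 - 60 minutes at room temperature with DiscoveRx detection reagent.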
# Sequence of D(3) dopamine receptor (Homo sapiens) (P35462 whole entry, looked up): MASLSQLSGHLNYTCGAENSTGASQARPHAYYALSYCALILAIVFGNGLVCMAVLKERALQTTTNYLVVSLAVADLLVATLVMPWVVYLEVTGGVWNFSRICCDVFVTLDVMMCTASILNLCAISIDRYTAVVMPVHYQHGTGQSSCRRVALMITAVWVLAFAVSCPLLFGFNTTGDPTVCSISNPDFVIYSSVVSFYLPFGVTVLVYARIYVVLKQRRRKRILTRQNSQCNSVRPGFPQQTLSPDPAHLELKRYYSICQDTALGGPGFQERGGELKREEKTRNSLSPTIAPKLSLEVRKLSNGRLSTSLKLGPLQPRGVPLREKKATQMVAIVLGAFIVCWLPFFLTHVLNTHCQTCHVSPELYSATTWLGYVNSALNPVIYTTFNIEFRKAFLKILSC
row,SMILES,max activation
1,O=C(COc1ccc(Cl)cc1Cl)NCCCNC(=O)c1cnccn1,5.48% (inactive)
2,Oc1ccc(Cl)c2c1CCC2,-6.75% (inactive)
3,Cc1ccc(CNC(=O)CCC(=O)N2Cc3ccccc3Oc3ncccc32)cc1,-12% (inactive)
4,O=C1c2cccc3cccc(c23)N1CN1CCN(c2ccccn2)CC1,7.73% (inactive)
5,C=CCSC1=C(C#N)C(c2cc(Br)c(O)c(OC)c2)CC(=O)N1 (stereo unspecified),9.82% (inactive)
6,Cc1c(C=O)c2ccccn2c1C(=O)c1ccncc1,31.8% (active)
7,Cc1cccc(N2CCN(S(=O)(=O)c3ccc4[nH]c5c(c4c3)CCCCC5)CC2)c1C,-5.55% (inactive)
8,CCOCCn1c(C(C)C)nc2ccccc21,-2.13% (inactive)
9,CCn1c(CNC(=O)c2cc(OC)c(OC)c(OC)c2)cc2cc(C)ccc21,30.2% (active)
10,COc1ccc(-c2csc(-c3c(N)c(C(=O)c4ccc(OC)c(OC)c4)n4ccccc34)n2)cc1,4.7% (inactive)
11,O=S(=O)(c1ccc2nc(NCc3ccccc3Cl)ccc2c1)N1CCCCC1,-23.2% (inactive)
12,CCCOc1ccc(NC(=O)CC2C(=O)N(c3ccccc3)C(=O)N2Cc2ccco2)cc1 (stereo unspecified),8.76% (inactive)
13,COc1ccc2ncc3c(-c4ccc(C)c(C)c4)nn(CC(=O)NC4CCCC4)c3c2c1,-3.77% (inactive)
14,CO/N=C(\C(=O)N[C@@H]1C(=O)N2C(C(=O)O)=CCS[C@H]12)c1csc(N)n1,3.03% (inactive)
15,O=C1CSc2ccc(S(=O)(=O)NCc3ccccc3)cc2N1,-4.53% (inactive)
16,Cc1ccc(CSc2nc3cccnc3n2Cc2ccc(C(=O)NC3CC3)cc2)cc1,2.04% (inactive)
17,COc1cc(-c2c(-c3ccc4c(c3)OCO4)noc2C)ccc1F,-40.8% (inactive)
18,Cc1ccc2[nH]c3c(=O)n(CC(=O)NC(C)C)ncc3c2c1,2.56% (inactive)
19,O=c1c(=O)n(Cc2c(F)cccc2Cl)ccn1Cc1ccccc1,-9.07% (inactive)
20,C=O,7.37% (inactive)
21,Cc1ccc(-n2c(SCC(=O)Nc3ncc(Cl)cc3Cl)nc3ccccc32)cc1,39.8% (active)
22,COc1cc(CNCCSc2nnnn2C)ccc1OCc1c(F)cccc1Cl,-12.1% (inactive)
23,C/C(=N\NC(=O)CNc1cccc2ccccc12)c1ccc(Br)s1,30.4% (active)
24,CC(=O)c1ccc(NC(=O)CCc2nc(-c3ccc(C)cc3)no2)cc1,2.51% (inactive)
25,OC(COc1cccc2ccccc12)CN1CCN(c2ccccn2)CC1 (stereo unspecified),66.5% (active)
26,COc1cc(C(=O)N2CCOCC2)cc(OC)c1OC,4.3% (inactive) and 9.01% (inactive)

# From PubChem BioAssay AID652048 (National Center for Advancing Translational Sciences (NCATS), 2013)
